{
  "source": "the OligoGym collection",
  "data": [
    {"target": "SLC50A1", "assay": "pooled miR-30 sensor sort-seq; sequence = guide strand", "details": "shRNA", "values": [
      {"sequence": "TTGGACACCATGATATAGGGAT", "sensor-assay potency score (higher = more potent)": 0.348},
      {"sequence": "ATATAGGGATCTCTGAGTCGAA", "sensor-assay potency score (higher = more potent)": -0.899},
      {"sequence": "TCGCATGTGCCTGAGGTCCGAG", "sensor-assay potency score (higher = more potent)": -1.22},
      {"sequence": "TATAGGGATCTCTGAGTCGAAA", "sensor-assay potency score (higher = more potent)": -1.32},
      {"sequence": "TTATCCTCAAAGTCATCTCTTG", "sensor-assay potency score (higher = more potent)": -0.683},
      {"sequence": "TAGTTTGAATCACCTTAGCCAA", "sensor-assay potency score (higher = more potent)": -1.16},
      {"sequence": "TCTGAGTCGAAACCCATAGAGG", "sensor-assay potency score (higher = more potent)": -1.58},
      {"sequence": "TCTGACGTTGTCCACACTCCGG", "sensor-assay potency score (higher = more potent)": -1.36},
      {"sequence": "TTAGTTTGAATCACCTTAGCCA", "sensor-assay potency score (higher = more potent)": 0.6},
      {"sequence": "TGATTTAGTTTGAATCACCTTA", "sensor-assay potency score (higher = more potent)": 0.457},
      {"sequence": "TTGATTTAGTTTGAATCACCTT", "sensor-assay potency score (higher = more potent)": -0.06}
    ]},
    {"target": "SLC5A9", "assay": "pooled miR-30 sensor sort-seq; sequence = guide strand", "details": "shRNA", "values": [
      {"sequence": "TTCTTTGGCAGACATCAGGGTC", "sensor-assay potency score (higher = more potent)": -0.689},
      {"sequence": "TTGTTTAATCTGTCTACACTGA", "sensor-assay potency score (higher = more potent)": -0.279},
      {"sequence": "AGGAACACCACAAACACTCTGC", "sensor-assay potency score (higher = more potent)": -0.94},
      {"sequence": "TGGTCTGTGCACCAACACCAGG", "sensor-assay potency score (higher = more potent)": -1.88},
      {"sequence": "TAGGCGTGCAGACCAACTCTGG", "sensor-assay potency score (higher = more potent)": -1.48},
      {"sequence": "TTAGAGAGTAGGAAGAGGCAGA", "sensor-assay potency score (higher = more potent)": 0.115},
      {"sequence": "TTAACAAGTCATGTCTCTCCAA", "sensor-assay potency score (higher = more potent)": -0.0979},
      {"sequence": "TGTTGGAACATCCCACTCGGGC", "sensor-assay potency score (higher = more potent)": -1.24},
      {"sequence": "TTGTCTAAGAGCTTTCTGCCCA", "sensor-assay potency score (higher = more potent)": -0.317},
      {"sequence": "TAACAAGTCATGTCTCTCCAAC", "sensor-assay potency score (higher = more potent)": -0.907},
      {"sequence": "TTCTACTCTCAAGACACACATT", "sensor-assay potency score (higher = more potent)": -0.868},
      {"sequence": "TAGTCCATTGTCTAAGAGCTTT", "sensor-assay potency score (higher = more potent)": -1.07}
    ]},
    {"target": "SLC6A11", "assay": "pooled miR-30 sensor sort-seq; sequence = guide strand", "details": "shRNA", "values": [
      {"sequence": "TCATTAACTGTCACCATCCGTG", "sensor-assay potency score (higher = more potent)": -0.565},
      {"sequence": "ATAATTGTTATAACTTCCCAGA", "sensor-assay potency score (higher = more potent)": -0.808},
      {"sequence": "TACAAGTAGAACTTGATGCCCT", "sensor-assay potency score (higher = more potent)": 0.00476},
      {"sequence": "TTCTGCAGAGACACATGGCTGT", "sensor-assay potency score (higher = more potent)": 0.541},
      {"sequence": "TTATCATAGAACCGGTTGCTTC", "sensor-assay potency score (higher = more potent)": -1.38},
      {"sequence": "TAGGAGATAACAGACAAGGCTA", "sensor-assay potency score (higher = more potent)": 0.294},
      {"sequence": "TTAACTGTCACCATCCGTGGGC", "sensor-assay potency score (higher = more potent)": 0.397},
      {"sequence": "TAGAACTTGATGCCCTCTGAGG", "sensor-assay potency score (higher = more potent)": -1.22},
      {"sequence": "TAGGAGAAAAAGATCTGCGTTC", "sensor-assay potency score (higher = more potent)": -0.00212},
      {"sequence": "TCAATGTTATCATAGAACCGGT", "sensor-assay potency score (higher = more potent)": -0.663},
      {"sequence": "TTCACTTGTGAACTGCCCCAGA", "sensor-assay potency score (higher = more potent)": -0.108},
      {"sequence": "TTCAATGTTATCATAGAACCGG", "sensor-assay potency score (higher = more potent)": -0.488}
    ]},
    {"target": "SLC6A17", "assay": "pooled miR-30 sensor sort-seq; sequence = guide strand", "details": "shRNA", "values": [
      {"sequence": "TTTCTCAGCATTCTCGACCACA", "sensor-assay potency score (higher = more potent)": -0.65},
      {"sequence": "AAGAAGAACATGACGGACCAGA", "sensor-assay potency score (higher = more potent)": 0.0729},
      {"sequence": "TATAGTAGAGTGTCTCTCCTGG", "sensor-assay potency score (higher = more potent)": 0.772},
      {"sequence": "TATATAGTGCCACACACCGATG", "sensor-assay potency score (higher = more potent)": -1.62},
      {"sequence": "TTCTTGGTTCCATAAATCCAGG", "sensor-assay potency score (higher = more potent)": -1.41}
    ]}
  ]
}
